From PubChem BioAssay AID720504 (National Center for Advancing Translational Sciences (NCATS), 2013) come the findings set out here.

The structures appear in SMILES notation. About 10,000 (2.8%) of roughly 360,000 compounds were called active. About 4% were inconclusive and are not listed. Calls come from the whole dose curve; as a rule, active = well fitted inhibition curve with a large enough effect; inconclusive = small, poorly fitted or top-dose-only effect; inactive = flat fitted curve, though single readings scatter. The sample as a whole holds a higher share of actives than the screen did.
% is set by controls: 0 for no effect and ±100 for the full control effect; potency is the fitted concentration of half-maximal effect.

Chain of Serine/threonine-protein kinase PLK1 (Homo sapiens) (P53350 whole entry, looked up, the tested form may be a part): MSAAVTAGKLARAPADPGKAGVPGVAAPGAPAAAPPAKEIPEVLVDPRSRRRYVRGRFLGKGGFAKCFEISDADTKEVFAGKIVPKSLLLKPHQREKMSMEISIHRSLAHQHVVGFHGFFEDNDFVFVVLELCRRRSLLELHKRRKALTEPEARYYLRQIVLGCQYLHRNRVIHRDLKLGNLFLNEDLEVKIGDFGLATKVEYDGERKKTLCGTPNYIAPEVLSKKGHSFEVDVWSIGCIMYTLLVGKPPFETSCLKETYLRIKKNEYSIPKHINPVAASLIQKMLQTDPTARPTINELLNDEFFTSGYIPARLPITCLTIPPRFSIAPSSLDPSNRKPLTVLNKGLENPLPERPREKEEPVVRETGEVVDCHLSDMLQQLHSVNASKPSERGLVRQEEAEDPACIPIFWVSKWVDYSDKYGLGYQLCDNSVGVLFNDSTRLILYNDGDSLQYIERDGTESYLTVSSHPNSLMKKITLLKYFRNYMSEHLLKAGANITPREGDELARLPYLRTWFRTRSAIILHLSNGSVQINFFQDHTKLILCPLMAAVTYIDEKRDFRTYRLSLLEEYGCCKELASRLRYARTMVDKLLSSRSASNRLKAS

The target of this assay is Serine/threonine-protein kinase PLK1 (Homo sapiens) (UniProt P53350). The assay can be described thus: qHTS for Inhibitors of PLK1-PDB (polo-like kinase 1 - polo-box domain): Primary Screen. For max response, negative = inhibition: series mostly up to about 57 µM. Note: nearly all actives have a fitted effect of over 65% in size. The following applies: Plk1 PBD binding of FITC phosphopeptide, fluorescence polarization. The source says:
The polo-like kinase 1 (Plk1) is a member of a conserved subfamily of serine / threonine protein kinases that plays a pivotal roles in cell proliferation. It has a C-terminal non-catalytic region called the polo-box domain (PBD) that plays a crucial role in the subcellular localization of the Plk1. […] Furthermore, depletion of the overexpressed Plk1 by RNAi efficiently induces apoptotic cell death in cancer and reduces tumor growth in mouse xenograft models. Thus, targeting Plk1 is an appealing strategy for anti-cancer therapy. Therefore, this project aimed to screen the Molecular Libraries Small Molecule Repository (MLSMR) using a novel approach to find inhibitors that target the Plk1 PBD instead of the conventional N-terminal catalytic domain. This project employed a fluorescence polarization (FP) assay using a FITC-conjugated phospho-9-mer (p-9-mer) peptide and purified human Plk1 PBD protein. The identified small molecule inhibitors of Plk1 PBD can then further be developed into useful tools for biomedical and clinical research that complements or replaces current relevant disease therapy. NIH Chemical Genomics Center [NCGC] NIH Molecular Libraries Probe Centers Network [MLPCN] MLPCN Grant: MH100728 Assay Submitter (PI): Kyung Lee, NCI
Four microliter of 25 nM FITC-p-9-mer + 60 nM Plk1 PBD in buffer solution (final concentrations 25 nM and 60 nM respectively) or 4 uL of 25 nM FITC-p-9-mer (final concentration 25 nM) in buffer will be dispensed into a 1,536 Greiner medium-binding black solid plate. Small molecules at final concentrations of 18 nM to 57 uM and positive control phospho-9-mer (sequence: Ac-PPLHSpTAI-NH2) at final concentrations 26 nM to 57 uM and phospho-13-mer (sequence: Ac-[…]pTAI-NH2) at final concentrations of 1 nM to 2.3 uM will be pin-transferred (23 nL) to the plate via a Kalypsys pin-tool robotics equipped with a 1,536-pin array. The reaction plate will be centrifuged for 1 min at 1000 rpm and incubated at room temperature for 10 min. The FITC fluorescence signals will be read using the PerkinElmer ViewLux plate reader at 480 / 20 nm excitation and 540 / 20 nm S and P polarization emission wavelengths. Reagent bottles will be kept submerged into 4 °C recirculating chiller bath and all liquid lines will be covered with aluminum foil to minimize degradation. Library plates will be screened starting from the lowest to the highest concentrations to minimize compound carryover. Vehicle only plates, with DMSO being pin-transferred instead of compound solutions, will be included regularly throughout the screen to record any systematic shifts in assay signal.
In general terms: In qHTS, concentration-response curves come from the screen itself.
On to `C=CCOc1cccc(C2C(C(=O)c3ccc(C)o3)=C(O)C(=O)N2CCN2CCOCC2)c1` (centres undefined), for which the max response, negative = inhibition was -19.4% (inactive). As to `CCn1c(SCC(=O)Nc2sc(C)c(C)c2C#N)nnc1C1CC1`, the max response, negative = inhibition was -26.7% (inactive). On the same count and under the same terms, next, `O=C(CSc1cccc[n+]1[O-])NCCCc1ccccc1`: -10.9% (inactive). Regarding `Cc1cc(C)n2nc(SCC(=O)NC(=O)NCc3ccco3)nc2n1`, the Potency was 16.8 µM (active). For the molecule `N#CCCC(C#N)(c1cccnc1)N1CCOCC1` (centres undefined), the max response, negative = inhibition is -8.09% (inactive). Consider `Cc1nn(C)c(C)c1C(C)NC(=O)c1ccc(OC2CCN(Cc3ccccn3)CC2)cc1` (centres undefined), for which the Potency was 2.12 µM (active).

For the molecule `Cc1cn([C@H]2C[C@H](O)[C@@H](/C=C/C(=O)NCCCc3ccccc3)O2)c(=O)[nH]c1=O`, the max response, negative = inhibition is -13.1% (inactive).

Take `COc1cccc(-c2nc3nc(C)cc(C)n3c2NC2CCCCC2)c1`: the max response, negative = inhibition was -13.3% (inactive). In the case of `CC(=O)OC(COc1ccc(F)cc1)Cn1cnc2ccccc21` (centres undefined), the Potency was 37.7 µM (active).

Turning to `COc1ccccc1-c1n[nH]nc1C1=CC(=O)CC(C)(C)C1`, the max response, negative = inhibition is -7.34% (inactive). On the same count and under the same terms, next, `Cc1ccc(C=O)c([B-](F)(F)F)c1`: -2.89% (inactive). The same measure, in the same setting: the figure for `COc1cccc(OC)c1C(=O)N1CCN(Cc2ccccc2F)CC1` is -14.6% (inactive); for `CC(C)Oc1ccc(CN2CCC2(C)C(=O)NCc2ccc(C(F)(F)F)cc2)cc1` (centres undefined) it is 6.37% (inactive). Regarding `COc1cc(CNC2CCCC2)c(Br)cc1OCc1ccccc1`, the max response, negative = inhibition was -0.667% (inactive).

In the case of `COC(=O)C1=CN(C)C=C(C(=O)OC)C1c1ccc(Cl)cc1Cl`, the max response, negative = inhibition was 2.45% (inactive). Turning to `CCOC(=O)Cc1csc(NC(=O)CSc2nc(C)cc(=O)[nH]2)n1`, the Potency was 11.9 µM (active). Consider `Cc1nc2c(C(=O)NCc3ccc4c(c3)OCO4)c[nH]n2c(=O)c1Cc1ccccc1F`, for which the Potency was 21.2 µM (active).

For the molecule `O=C(COc1ccc(Br)cc1)OCC(=O)c1ccc[nH]1`, the max response, negative = inhibition was -8.67% (inactive). In the case of `COc1cc(/C=N\Nc2nc(-c3cccs3)c(NC(C)=O)s2)ccc1O`, the Potency was 26.7 µM (active). For the molecule `Cc1ccccc1S(=O)(=O)N1[C@@H](c2cccc(Cl)c2)C(C(=O)OC(C)(C)C)=CC[C@H]1c1ccc(Cl)cc1`, the max response, negative = inhibition was -12.6% (inactive).

With `CC(C)c1ccc(NC(=O)Cn2ncc3ccccc32)cc1`, the max response, negative = inhibition was 5.15% (inactive). Consider `O=C(CC(n1cncn1)C(Cl)(Cl)Cl)c1ccc([N+](=O)[O-])cc1` (centres undefined), for which the Potency is 23.8 µM (active). As to `COc1cccc(-c2cc3nc(NCc4ccccc4OC)n(C)c(=O)c3s2)c1`, the max response, negative = inhibition is 3.07% (inactive). Take `CC(=O)c1ccc(Nc2nc(C(N)c3ccccc3Cl)cs2)cc1` (centres undefined): the max response, negative = inhibition is -10.4% (inactive). For `Cc1cc2c3ccccc3[nH]c(=O)n2n1`, the max response, negative = inhibition was -0.899% (inactive).

As for `O=C1Nc2ccccc2NC(c2ccc3c(c2)OCO3)=C1N(Cc1ccc(F)cc1)C(=O)c1ccco1`, the max response, negative = inhibition was -4.45% (inactive). Same read-out and setting: next, `CCCCNC(=O)C[C@@H]1C[C@@]2(C(=O)OC)CC(C)(C)CC=C2N(Cc2ccco2)C1=O`: 0.813% (inactive). As for `Cc1ccc(-n2c(Cc3cccs3)nnc2SCC(=O)OC(C)C)cc1`, the max response, negative = inhibition was -2.98% (inactive). Regarding `Cc1cc(Br)cn2c(Cc3ccccc3C(F)(F)F)c(C3CCCCC3)nc12`, the max response, negative = inhibition is -6.9% (inactive). Still for that read-out and setting: next, `CC1(C(=O)NS(=O)(=O)c2ccc(Cl)cc2)CCN1C(=O)CC1CCCC1` (centres undefined): -6.5% (inactive).

`O=C(Cc1ccc([N+](=O)[O-])cc1)NCCS(=O)(=O)N1CCN(c2ccccc2)CC1`: the max response, negative = inhibition is -7.66% (inactive). Turning to `Cc1ccc(-n2nc(-c3ccco3)cc2C(=O)NCc2cccnc2)cc1`, the Potency is 9.47 µM (active).

Regarding `Nc1cccc(OCCCCCOc2cccc(N)c2)c1`, the max response, negative = inhibition is 1.62% (inactive). `COc1ccccc1-c1cc2nc(NCc3cccc(Cl)c3)ccn2n1`: the max response, negative = inhibition is -9.83% (inactive).

As for `CCNC(=O)C1CCCN(C(=O)c2ccc(OC)cc2OC)CC1` (centres undefined), the max response, negative = inhibition is -11.4% (inactive). On to `CCCNC(=O)C1(C)CCCN(C(=O)c2cccc(OC(C)=O)c2C)C1` (centres undefined), for which the max response, negative = inhibition is 2.94% (inactive). As to `O=C(c1cccc(F)c1)N1CCN(c2ccc([N+](=O)[O-])c(N3CCCCC3)c2)CC1`, the max response, negative = inhibition is -8.34% (inactive). Take `Cc1ccsc1/C=N/n1c(=S)[nH]nc(C)c1=O`: the max response, negative = inhibition is -9.18% (inactive). `COCCCn1cc(CN2CC(N(C)C)CS2(=O)=O)nn1` (centres undefined): the max response, negative = inhibition was 2.09% (inactive). Same read-out and setting: next, `Cn1c(Nc2ccc(F)cc2)nc2cc(-c3ccsc3)sc2c1=O`: -9.36% (inactive); `CN(C)C1CN(Cc2cn(Cc3ccccc3)nn2)S(=O)(=O)C1` (centres undefined): -9.56% (inactive); `O=C(CN1CCOCC1)Nc1cccc([N+](=O)[O-])c1`: -23.6% (inactive). The same measure, in the same setting: next, `COc1cccc(CSc2nc3nc(C)cc(C)n3n2)c1`: -14.8% (inactive); `COc1ccc(/C=C2\SC(=S)N(CCC(=O)N3CCOCC3)C2=O)cc1OC`: -7.23% (inactive); `COc1ccc(C(=O)Nc2ccc(F)cc2F)cc1`: -1.72% (inactive). As to `COc1ccc(Cl)cc1NC(=O)CCS(=O)(=O)c1ccc(Br)cc1`, the Potency was 15 µM (active). Turning to `O=[N+]([O-])/C=C/c1ccc2c(ccn2Cc2ccccc2)c1`, the Potency is 3.36 µM (active). As for `O=C(CCN1CCCCC1)Nc1ccc(F)c(F)c1`, the max response, negative = inhibition was -0.714% (inactive). Still for that read-out and setting: next, `C=CCn1c(=S)[nH]c2nc3c(cc2c1=O)COC(C)(C)C3`: 1.98% (inactive). With `CCCNC(=O)C1(C)CCCN(Cc2cccc(C(F)(F)F)c2)C1` (centres undefined), the max response, negative = inhibition was -5.05% (inactive).

In the case of `O=[N+]([O-])c1cccc(/C([O-])=C(/C(=S)Nc2ccccc2F)[n+]2ccccc2)c1`, the max response, negative = inhibition was -15% (inactive). On the same count and under the same terms, next, `C[C@H](CO)N1C[C@H](C)[C@@H](CN(C)C(=O)C2CCCCC2)OCc2cnnn2CCCC1=O`: -18.4% (inactive); `CCn1cc(S(=O)(=O)c2cccc(C)c2)c(=O)c2cc(F)c(N3CCN(C)CC3)cc21`: -10.2% (inactive). Still for that read-out and setting: the figure for `CC(C)CCC(=O)Nc1cc(S(=O)(=O)N2CCOCC2)ccc1N1CCCC1` is -0.0205% (inactive).
